# Legend:
# Experiment in all cases: PBM binding z-score (relative to random genomic background probes); higher = stronger binding; sequences stand for … in GC…GCGATTGACAGCGTAGAATGAAGG
# [1] = test system: FXR:RXRa (NR concentration 270 nM, RXRa partner concentration 90 nM)
# Summary of the method: (§1)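 Random background probes are the reference for binding z-scores. These scores derive from regression-normalized fluorescence on custom Agilent 4×180K protein-binding microarrays incubated 1 h with ligand-free nuclear receptor dimers. Binding was detected with antibodies against each partner (one per run).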
# [2] = test system: LXRa:RXRa (NR concentration 270 nM, RXRa partner concentration 90 nM)
# Summary of the method: as §1
# [3] = test system: LXRa homodimer (NR concentration 270 nM)
# Summary of the method: as §1
# [4] = test system: LXRb:RXRa (NR concentration 270 nM, RXRa partner concentration 90 nM)
# Summary of the method: as §1
# [5] = test system: LXRb homodimer (NR concentration 270 nM)
# Summary of the method: as §1
# [6] = test system: PPARa:RXRa (NR concentration 270 nM, RXRa partner concentration 90 nM)
# Summary of the method: as §1
# [7] = test system: PPARg:RXRa (NR concentration 180 nM, RXRa partner concentration 90 nM)
# Summary of the method: as §1
# [8] = test system: PPARg:RXRa 270nM:90nM, anti-RXR (NR concentration 270 nM, RXRa partner concentration 90 nM)
# Summary of the method: as §1
# [9] = test system: PPARg:RXRa 30nM:10nM, anti-RXR (NR concentration 30 nM, RXRa partner concentration 10 nM)
# Summary of the method: as §1
# [10] = test system: PPARg:RXRa 90nM:30nM, anti-RXR (NR concentration 90 nM, RXRa partner concentration 30 nM)
# Summary of the method: as §1
# [11] = test system: PPARg:RXRa DBDmut IVT, anti-RXR (DBD mutation: RXRa K156A/R161A, NR concentration 270 nM, RXRa partner concentration 90 nM)
# Summary of the method: as §1
# [12] = test system: PPARg:RXRa IVT, anti-PPARg (NR concentration 270 nM, RXRa partner concentration 90 nM)
# Summary of the method: as §1
# [13] = test system: PPARg DBDmut:RXRa IVT, anti-PPARg (DBD mutation: PPARg1 K132A/R137A, NR concentration 270 nM, RXRa partner concentration 90 nM)
# Summary of the method: as §1
# [14] = test system: PPARg DBDmut IVT, anti-PPARg (DBD mutation: PPARg1 K132A/R137A, NR concentration 270 nM)
# Summary of the method: as §1
# [15] = test system: PPARg homodimer (NR concentration 180 nM)
# Summary of the method: as §1
# [16] = test system: PXR:RXRa (NR concentration 270 nM, RXRa partner concentration 90 nM)
# Summary of the method: as §1
# [17] = test system: PXR homodimer (NR concentration 270 nM)
# Summary of the method: as §1
# [18] = test system: RARa:RXR (NR concentration 270 nM, RXRa partner concentration 90 nM)
# Summary of the method: as §1
# [19] = test system: RARa homodimer (NR concentration 270 nM)
# Summary of the method: as §1
# [20] = test system: RARb:RXRa (NR concentration 270 nM, RXRa partner concentration 90 nM)
# Summary of the method: as §1
Sequence,PBM binding z-score [1],PBM binding z-score [2],PBM binding z-score [3],PBM binding z-score [4],PBM binding z-score [5],PBM binding z-score [6],PBM binding z-score [7],PBM binding z-score [8],PBM binding z-score [9],PBM binding z-score [10],PBM binding z-score [11],PBM binding z-score [12],PBM binding z-score [13],PBM binding z-score [14],PBM binding z-score [15],PBM binding z-score [16],PBM binding z-score [17],PBM binding z-score [18],PBM binding z-score [19],PBM binding z-score [20]
TCTGTTAGTTGAAGGGCAACCGACGAGTCCGTTT,0.758,0.866,0.374,0.639,0.983,0.837,-0.0567,1.91,3.09,2.14,1.61,1.1,0.429,0.734,1.19,0.704,1.02,0.521,0.738,1.65
AATACAGGGTCATCGTAGGCCAGAGTCCGCACAG,7.16,6.35,2.6,4.52,1.21,5.96,6.83,5.83,2.39,4.51,2.98,4.32,0.922,0.82,2.39,4.96,0.483,4.93,0.764,4.45
TCGAGTAGGTTACCAGTGGGGCATTCAGCTTTCT,-0.0125,1.19,-0.24,0.725,-0.623,1.16,0.278,1.36,1.05,1.36,3.82,3.43,-0.827,-0.418,0.236,-0.206,-0.913,0.372,-1.02,0.865
TTACCAACGTGAAAGGTCGTTGATGCACGCCTTG,1.28,1.48,0.436,1.66,-0.169,2.84,2.46,4.26,2.49,4.17,0.0227,1.04,0.702,-0.158,1.27,2.14,0.445,2.24,0.296,1.66
GGAACGAGGGCATTCGAGTTGACAGCATGGCGAT,1.65,1.9,-0.394,-0.0362,-0.953,1.34,0.875,0.675,-0.547,-0.0204,2.98,2.46,0.222,-0.00883,-0.393,3.85,1.46,0.951,-0.555,1.87
CCAGACAGGTGAAAGGTAACCCAGTCTGGTACGC,0.66,0.713,-0.512,0.445,-0.0532,3.4,5.86,5.65,3.97,5.97,1.94,3.53,-0.215,-0.209,0.618,0.694,-0.254,1.53,0.316,1.27
CTCGAAAGGTCGGTTGAGGTTAGTATACGGATAA,3.06,2.88,0.205,1.97,0.0146,2.81,0.316,1.21,0.186,0.845,-0.0127,0.923,0.234,-0.683,1.47,4.96,0.435,3.04,0.202,3.06
GCTGCTAGGTCAACTGATCGTCAGCTAAAGCTCG,4.12,2.74,-0.171,1.86,-0.26,3.62,2.54,3.43,0.361,2.23,4.99,4.1,0.249,-0.779,0.899,1.23,-0.904,2.14,-0.582,4.19

# — the supplement of paper PMC6555819
